Screens deposited in PubChem BioAssay by National Center for Advancing Translational Sciences (NCATS).
The list is not random: actives were taken first. Their share in the collection is about 1%.
KCNH2 3.1 block: KCNH2 3.1 (human) potassium channel inhibition; AID 720553; activity change, % (tested at about 1.8 µM); U2OS KCNH2 3.1, thallium flux FluxOr; hits give low values; hit rate 0.95% among 340,000;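 active = maximum activity change below -70%; inconclusive = maximum activity change from -70% to -50%; inactive = maximum activity change above -50%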;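 note: thallium influx rate constant from kinetic fluorescence after stimulation buffer; % is set by controls: 0 for no effect and ±100 for the full control effect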
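We transduce U2OS cells with the mutant 3.1 virus, culture them overnight, load FluxOr with Red40 quencher for 45 min, then add stimulation buffer and read kinetically for 2 min to derive a normalized rate constant.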
TRPML1 ag: agonists of human TRPML1 channel; Q9GZU1; TRPML1-expressing cells, Ca2+ dye fluorescence, FDSS; activation, % (test concentration not listed); hit rate 0.12% among 410,000; AID 624414; in the data active = activation above about 50%; inconclusive = mostly about 30% to 49%; note: 0% is about no effect
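Cells: TRPML1-DL, 1X Tet inducer, ~16 h at 37 degrees C/5% CO2. Dye: ABD Ca8 no-wash + quencher, 45-90 min RT. Read: 10 s baseline, compound add, 110 s agonist phase; 54-4 EC80 (4uM final), 110 s antagonist phase.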
PTAP TSG101 blk: blocks PTAP/TSG101 interaction to inhibit HIV-1 budding; Q99816; Fluorescence polarization, FITC-PTAP peptide / Tsg101 binding; Potency, µM (series often up to 115 µM), inactives show at the top dose activity change, negative = inhibition, usual class: inhibitors; 340,000 tested, under 10 active; AID 493005; active = well fitted inhibition curve with a large enough effect in the main read-out, with a control signal flat, not every such curve was filed as active; inconclusive = small, poorly fitted or top-dose-only effect, or effect the other way, or a change in a side signal; inactive = no such curve, though single readings can be large or run the other way; note: potency is the fitted concentration of half-maximal effect; % of control where 0% means no effect
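FP read-out: FITC-PTAP peptide, 50 nM final, binding Tsg101 binding domain, 10 uM final; 20 min, r.t.; 10 mM HEPES pH 7.5, 0.15 M NaCl, 0.01% Tween 20, 3 mM EDTA, 0.1 mM TCEP.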
hERG WT inh: KCNH2 (human, wildtype) channel inhibition; activity change, % at 1.84 µM; hit rate 0.37% among 340,000; U2OS, BacMam KCNH2, thallium flux FluxOr; hits give low values; Q12809; AID 720551;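 active = maximum activity change below -70%; inconclusive = maximum activity change between -70% and -50%; inactive = maximum activity change above -50%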; note: % is set by controls: 0 for no effect and ±100 for the full control effect
Target sequence (Q12809 whole entry, looked up): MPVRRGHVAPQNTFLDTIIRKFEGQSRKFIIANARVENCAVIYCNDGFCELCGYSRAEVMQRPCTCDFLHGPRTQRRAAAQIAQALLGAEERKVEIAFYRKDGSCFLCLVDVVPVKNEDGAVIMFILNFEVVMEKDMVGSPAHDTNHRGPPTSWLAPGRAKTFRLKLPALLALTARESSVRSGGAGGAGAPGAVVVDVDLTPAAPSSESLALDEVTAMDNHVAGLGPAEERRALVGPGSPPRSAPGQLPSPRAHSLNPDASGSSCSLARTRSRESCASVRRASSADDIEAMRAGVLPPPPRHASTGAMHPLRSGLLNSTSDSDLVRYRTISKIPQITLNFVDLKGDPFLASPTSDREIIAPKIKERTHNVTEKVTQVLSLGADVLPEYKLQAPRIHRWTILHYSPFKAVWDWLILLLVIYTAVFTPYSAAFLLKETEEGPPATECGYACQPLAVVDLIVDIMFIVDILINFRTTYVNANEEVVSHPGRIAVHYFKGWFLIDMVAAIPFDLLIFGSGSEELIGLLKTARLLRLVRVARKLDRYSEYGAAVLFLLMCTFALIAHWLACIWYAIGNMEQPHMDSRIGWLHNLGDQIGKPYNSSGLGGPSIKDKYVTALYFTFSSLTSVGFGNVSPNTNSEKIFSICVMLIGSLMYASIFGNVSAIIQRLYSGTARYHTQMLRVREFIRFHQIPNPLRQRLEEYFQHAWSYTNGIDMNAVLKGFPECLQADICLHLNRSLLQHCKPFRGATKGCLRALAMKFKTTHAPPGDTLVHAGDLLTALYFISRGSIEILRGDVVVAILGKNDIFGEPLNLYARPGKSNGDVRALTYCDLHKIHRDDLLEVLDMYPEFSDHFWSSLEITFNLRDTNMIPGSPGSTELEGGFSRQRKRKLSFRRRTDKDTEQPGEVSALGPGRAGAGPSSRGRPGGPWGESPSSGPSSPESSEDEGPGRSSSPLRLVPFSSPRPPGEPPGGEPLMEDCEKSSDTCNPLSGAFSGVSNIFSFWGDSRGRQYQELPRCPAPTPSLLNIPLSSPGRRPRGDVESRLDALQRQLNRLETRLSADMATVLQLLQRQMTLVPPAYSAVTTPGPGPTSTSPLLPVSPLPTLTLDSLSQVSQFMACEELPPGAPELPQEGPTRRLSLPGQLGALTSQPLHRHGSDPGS
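U2OS cells were transduced with wild-type KCNH2 virus (2.03 x 10^8 / mL) for 4 h at room temperature, then cultured overnight at 37 C. Thallium flux was read with FluxOr dye. Rate constants were normalized to DMSO controls.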
Glioma ERSR ind: induces the endoplasmic reticulum stress response in human glioma cells; Potency, µM, inactives show at the top dose activation, hits mostly activators; hit rate 0.02% among 420,000; U87-MG GRP78 promoter luciferase reporter, 16 h; active = well fitted activation curve with a large enough effect; inconclusive = small, poorly fitted or top-dose-only effect; inactive = no such curve, though single readings can be large or run the other way; note: potency is the fitted concentration of half-maximal effect; series mostly up to about 76 µM; % of control where 0% means no effect; nearly all actives have a fitted effect of over 35% in size
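ERSR induction read as luciferase luminescence (Bright-Glo, 10 min at room temperature) in stably transfected human U87-MG glioma cells exposed to compounds for 16 h, using GRP78 as sensor.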
TRPML1 inh: human mucolipin-1 channel inhibition. Q9GZU1. TRPML1-inducible cells, Ca2+ dye fluorescence, FDSS; hits give low values; inhibition of EC80 agonist-evoked calcium signal. activity change, negative = inhibition, % (concentration not given with the values). hit rate 0.02% among 390,000. AID 624415; in the data active = activity change below about -50%; inconclusive = between about -30% and that limit;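 note: stimulus is agonist 54-4 at its EC80 concentration; % is set by controls: 0 for no effect and ±100 for the full control effect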
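Tet-induced TRPML1-DL cells loaded with Ca8 no-wash calcium dye were read kinetically on FDSS. Compound addition was followed by EC80 agonist 54-4 (4 uM final); inhibition was read over 110 s.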
* marks the source's active call; other numbers are inactive results; ? = inconclusive; . = not tested or not shown.

SMILES	KCNH2 3.1 block	TRPML1 ag	PTAP TSG101 blk	hERG WT inh	Glioma ERSR ind	TRPML1 inh
Cc1ccccc1C1(CC(=O)N2CC3CC4CC(C3)CC2C4)CC(=O)N(Cc2cccnc2)C1=O (stereo not drawn)	.	.	.	.	-3%	.
O=C(CN1CCN(c2ccc(Cl)cc2)CC1)NCc1ccccc1	.	0	0%	24	-1%	17
CCOC(=O)c1ccc(-c2ccc(/C=C(\C#N)c3nc4ccc(C)cc4[nH]3)o2)cc1	.	51*	.	.	.	-29
CC(C)N1CCN(C(=O)c2cnn(-c3nccc(-c4ccc5c(c4)OCO5)n3)c2-c2ccco2)CC1	.	.	.	.	-6%	.
CCOc1ccc(NC(=O)CC2C(=O)N(CC)C(=S)N2CCN2CCOCC2)cc1 (stereo not drawn)	-88*	0	-1%	0	-4%	19
COC(=O)COc1cc(OCC(=O)OC)c2c(-c3ccccc3)cc(=O)oc2c1	-7	1	-7%	-1	5%	13
Cc1ccc(NC(=S)Nc2cccc3cnccc23)c(C)c1	3	0	-1%	1	-7%	5
Cc1ccc(C(=O)N2CCN(c3ccc(NC(=O)c4ccc5c(c4)OCCO5)cc3)CC2)cc1	-93*	2	-3%	-20	-6%	-5
CSc1ccc2cc(CNCc3ccccc3F)c(N3CCCC(CO)C3)nc2c1 (stereo not drawn)	.	.	.	.	-3%	.
COc1cccc(CNC(=O)c2c(OC)cc(=O)n3c2CCN(C(=O)c2cc(C)ccc2C)CC3)c1	.	.	.	.	-7%	.
CCN(CC)c1ccc(/C=C/c2nccc3ccccc23)cc1	.	64*	.	.	1%	.
Cc1ccc(S(=O)(=O)Oc2ccccc2-c2ccccc2)cc1	-10	100*	-6%	-3	0%	-24
O=C(CCCc1ccccc1)Nc1ccnn1C1CCN(Cc2ccccc2F)CC1	-8	0	-2%	7	-3%	6
CN(C)C1CCC(CC2CCc3ccccc32)CC1 (stereo not drawn)	.	-1	.	.	4%	.
COc1cc(CN2CCC(CO)(CCOc3ccccc3)CC2)cc(OC)c1	?	0	-1%	19	-6%	5
Cc1ccc(N2CCN(S(=O)(=O)c3ccc(F)c(C)c3)CC2)c(C)c1	.	50*	0%	-9	-5%	-20
CCSC1=NSC2=NC(=O)/C(=C\c3coc4ccccc4c3=O)C(=N)N12	-1	77*	?	-4	6%	-1
S=c1[nH]nc(-c2ccc(Cl)cc2)n1Cc1ccccc1	4	4	0%	-306*	-1%	-16
CO/N=C/c1cccn1-c1nccc(OC)c1C#N	-190*	0	-1%	-196*	-5%	77
COc1cc(=O)n2c(c1C(=O)N(C)Cc1nonc1C)CCN(C(=O)c1ccc(C)c(C)c1)CC2	.	.	.	.	-1%	.
Cc1ccc(NC(=O)C(C)OC(=O)/C=C/c2ccccc2)cc1 (stereo not drawn)	0	-1	-4%	-22	3%	4
Cc1ccc(C(C)C)c(OC(=O)/C=C/c2ccccc2)c1	-91*	0	-2%	-12	-5%	-8
COc1cc2c(-c3cc(F)cc(F)c3)c(-c3ccsc3)oc(=O)c2cc1OC	-106*	1	-4%	-3	-5%	-13
OC(COC(c1ccc(Cl)cc1)c1ccc(Cl)cc1)CN1CCCC1 (stereo not drawn)	-112*	9	0%	-140*	-1%	-1
COc1ccc(N2C(=O)c3ccc(C(=O)OC(C)C)cc3C2=O)cc1	9	-1	2%	-10	-3%	4
SMILES	KCNH2 3.1 block	TRPML1 ag	PTAP TSG101 blk	hERG WT inh	Glioma ERSR ind	TRPML1 inh
CC(C)(C)NC(=O)[C@H]1CC[C@H]2[C@@H]3CC=C4C=C(C(=O)O)CC[C@@]4(C)[C@H]3CC[C@]12C	.	.	.	.	-1%	.
CCCCNC(=O)c1[nH]c2ccccc2c1Sc1ccc(C)cc1	.	0	.	.	-1%	11
Cc1ccn(CCC(=O)NCC2Cc3cc(Cl)cc(-c4ccc5[nH]ccc5c4)c3O2)n1 (stereo not drawn)	.	.	.	.	-3%	.
CCOc1cc(CNc2ccc(O)cc2)cc(Cl)c1OCc1ccccc1	.	1	.	.	13µM*	-17
CN(CC(=O)NCc1ccc(F)cc1)Cc1ccc(Br)cc1	22	0	-5%	8	-6%	-2
CC(C)c1ccc(NC(=O)C2CCN(C(=O)[C@@H]3Cc4ccccc4CN3)CC2)cc1	-88*	0	5%	-17	2%	-7
CCOC(=O)C1(CCOc2ccccc2)CCN(CCCn2cccn2)CC1	-88*	0	0%	-38	-2%	-12
Cc1ccccc1C(=O)Nc1ccccc1C(=O)N1CCC(C)CC1	2	54*	60%	-4	-2%	-12
Cc1nonc1C1CCCN1Cc1nc(-c2ccccc2Cl)oc1C (stereo not drawn)	-94*	1	-1%	3	-6%	54
COc1ccc2c(n1)Sc1nc3ccccc3nc1N2	-7	82*	?	-13	15%	-7
CCC1(C2CCN(C(=O)c3ccccc3C(C)=O)CC2)NC(=O)N(CCc2scnc2C)C1=O (stereo not drawn)	.	.	.	.	-4%	.
CN(C)S(=O)(=O)Nc1cccc(-c2cn3c(n2)SCC3)c1	-106*	0	0%	32	-5%	37
O=C(COC(=O)COc1cccc(Br)c1)Nc1c(Cl)cccc1Cl	5	2	-1%	-189*	-1%	0
CCOc1ccc(C(=O)Nc2cc(-c3nc4ccccc4[nH]3)ccc2C)cc1[N+](=O)[O-]	-86*	1	-2%	-31	2%	-2
Cc1c(C(=O)N2CC3CCC2C3)sc2ncnc(NCc3ccco3)c12 (stereo not drawn)	.	.	.	.	-3%	.
CN1CCN(CC(O)COc2ccc(Cl)cc2)CC1 (stereo not drawn)	24	4	-1%	-10	-2%	19
Fc1ccc(Nc2nc(NCc3ccco3)c3ccccc3n2)cc1	-92*	2	-6%	-13	-12%	28
Nc1nc(N2CCN(C(=O)c3ccco3)CC2)nc2ccccc12	1	1	-4%	8	0%	7
COc1ccc(C(=O)NC(=S)NNC(=O)c2cccc(C)c2)cc1	34	19	0%	7	?	4
c1ccc(CNc2nc3ccccc3[nH]2)cc1	1	1	-1%	-9	6%	-8
